{"source": "paper PMC11062922", "about": "(Nature Chemical Biology, 2023)", "design_in_all_cases": "species or system human, MV4-11 + K-562 + COLO205 + SK-N-BE2 + OVCAR-8", "key": {"[1]": {"system": "CDKL5", "conditions": "read-out: apparent Kd, compound concentrations: 100 nM and 1000 nM (sheet 'Samples'), n = 1"}, "[2]": {"system": "MAPK11", "conditions": "read-out: apparent Kd; compound concentrations: 100 nM and 1000 nM (sheet 'Samples'), CATDS: 0.67677633408210103; n = 1"}, "[3]": {"system": "MAPK14", "conditions": "read-out: apparent Kd, compound concentrations: 100 nM and 1000 nM (sheet 'Samples'), n = 1"}, "[4]": {"system": "MAPKAPK2", "conditions": "read-out: apparent Kd, n = 1"}, "[5]": {"system": "CLK1", "conditions": "read-out: apparent Kd; compound concentrations: 100 nM and 1000 nM (sheet 'Samples'), CATDS: 9.1245201473329901E-2; n = 1"}, "[6]": {"system": "CLK4", "conditions": "read-out: apparent Kd; compound concentrations: 100 nM and 1000 nM (sheet 'Samples'), CATDS: 8.9493688970087706E-2; n = 1"}, "[7]": {"system": "CSNK1A1", "conditions": "read-out: apparent Kd; compound concentrations: 100 nM and 1000 nM (sheet 'Samples'), CATDS: 7.1676757807884198E-2; n = 1"}, "[8]": {"system": "CSNK1D", "conditions": "read-out: apparent Kd; compound concentrations: 100 nM and 1000 nM (sheet 'Samples'), CATDS: 0.23797441251711701; n = 1"}, "[9]": {"system": "CSNK1E", "conditions": "read-out: apparent Kd; compound concentrations: 100 nM and 1000 nM (sheet 'Samples'), CATDS: 0.17923780337449699; n = 1"}, "[10]": {"system": "DYRK1A", "conditions": "read-out: apparent Kd; compound concentrations: 100 nM and 1000 nM (sheet 'Samples'), CATDS: 7.8911513629173299E-2; n = 1"}, "[11]": {"system": "MAPK8", "conditions": "read-out: apparent Kd; compound concentrations: 100 nM and 1000 nM (sheet 'Samples'), CATDS: 6.0987882625533299E-2; n = 1"}, "[12]": {"system": "MELK", "conditions": "read-out: apparent Kd; compound concentrations: 100 nM and 1000 nM (sheet 'Samples'), CATDS: 6.0030175657403803E-2; n = 1"}, "[13]": {"system": "NQO2", "conditions": "read-out: apparent Kd; compound concentrations: 100 nM and 1000 nM (sheet 'Samples'), CATDS: 6.6170323393418801E-2; n = 1"}, "[14]": {"system": "RIOK2", "conditions": "read-out: apparent Kd; compound concentrations: 100 nM and 1000 nM (sheet 'Samples'), CATDS: 9.8324164530309899E-2; n = 1"}, "[15]": {"system": "TGFBR2", "conditions": "read-out: apparent Kd; compound concentrations: 100 nM and 1000 nM (sheet 'Samples'), CATDS: 8.1907636331175093E-2; n = 1"}, "[16]": {"system": "CDK6", "conditions": "read-out: apparent Kd; compound concentrations:100 nM and 1000 nM (sheet 'Samples'); n = 1"}, "[17]": {"system": "T1, DJA1", "T1 construct": "gene DNAJA1", "conditions": "read-out: apparent Kd; compound concentrations:100 nM and 1000 nM (sheet 'Samples'); n = 1"}, "[18]": {"system": "GARS", "conditions": "read-out: apparent Kd; compound concentrations:100 nM and 1000 nM (sheet 'Samples'); n = 1"}, "[19]": {"system": "GSK3A", "conditions": "read-out: apparent Kd; compound concentrations:100 nM and 1000 nM (sheet 'Samples'); n = 1"}, "[20]": {"system": "GSK3B", "conditions": "read-out: apparent Kd; compound concentrations:100 nM and 1000 nM (sheet 'Samples'); n = 1"}, "[21]": {"system": "MAP2K1", "conditions": "read-out: apparent Kd; compound concentrations:100 nM and 1000 nM (sheet 'Samples'); n = 1"}, "[22]": {"system": "NNT", "conditions": "read-out: apparent Kd; compound concentrations:100 nM and 1000 nM (sheet 'Samples'); n = 1"}, "[23]": {"system": "NQO1", "conditions": "read-out: apparent Kd; compound concentrations:100 nM and 1000 nM (sheet 'Samples'); n = 1"}, "[24]": {"system": "PIK3CA", "conditions": "read-out: apparent Kd; compound concentrations:100 nM and 1000 nM (sheet 'Samples'); n = 1"}, "[25]": {"system": "PIK3CD", "conditions": "read-out: apparent Kd; compound concentrations:100 nM and 1000 nM (sheet 'Samples'); n = 1"}, "[26]": {"system": "PRKCZ", "conditions": "read-out: apparent Kd; compound concentrations:100 nM and 1000 nM (sheet 'Samples'); n = 1"}, "[27]": {"system": "PRKD2", "conditions": "read-out: apparent Kd; compound concentrations:100 nM and 1000 nM (sheet 'Samples'); n = 1"}, "[28]": {"system": "PSMC3", "conditions": "read-out: apparent Kd; compound concentrations:100 nM and 1000 nM (sheet 'Samples'); n = 1"}, "[29]": {"system": "SMC4", "conditions": "read-out: apparent Kd; compound concentrations:100 nM and 1000 nM (sheet 'Samples'); n = 1"}, "[30]": {"system": "CDK4", "conditions": "read-out: apparent Kd; compound concentrations:100 nM and 1000 nM (sheet 'Samples'); n = 1"}, "[31]": {"system": "CDK7", "conditions": "read-out: apparent Kd; compound concentrations:100 nM and 1000 nM (sheet 'Samples'); n = 1"}, "[32]": {"system": "ERCC2", "conditions": "read-out: apparent Kd; compound concentrations:100 nM and 1000 nM (sheet 'Samples'); n = 1"}, "[33]": {"system": "MAPK10", "conditions": "read-out: apparent Kd; compound concentrations:100 nM and 1000 nM (sheet 'Samples'); n = 1"}, "[34]": {"system": "MAPK9", "conditions": "read-out: apparent Kd; compound concentrations:100 nM and 1000 nM (sheet 'Samples'); n = 1"}, "[35]": {"system": "NLK", "conditions": "read-out: apparent Kd; compound concentrations:100 nM and 1000 nM (sheet 'Samples'); n = 1"}, "[36]": {"system": "PIP4K2C", "conditions": "read-out: apparent Kd; compound concentrations:100 nM and 1000 nM (sheet 'Samples'); n = 1"}, "[37]": {"system": "PRKAA2", "conditions": "read-out: apparent Kd; compound concentrations:100 nM and 1000 nM (sheet 'Samples'); n = 1"}, "[38]": {"system": "TNK2", "conditions": "read-out: apparent Kd; compound concentrations:100 nM and 1000 nM (sheet 'Samples'); n = 1"}}, "note": "Like-named read-outs stand apart in the source and are kept apart here.", "data": [{"compound": "Cl.Nc1c(C(=O)c2cccc(-c3ccncc3)c2)cnn1-c1ccc(F)cc1F", "note": "[RO1166300-001]", "values": [{"measurement": "potency estimated from few doses", "setting": "[1]; CATDS: 0.17547829897004599", "result": 1830, "unit": "nM"}, {"measurement": "potency estimated from few doses", "setting": "[2]", "result": 82.3, "unit": "nM"}, {"measurement": "potency estimated from few doses", "setting": "[3]; CATDS: 0.205012911986655", "result": 1060, "unit": "nM"}, {"measurement": "potency estimated from few doses", "setting": "[4]; compound concentrations: 100 nM and 1000 nM (sheet 'Samples'), CATDS: 0.2534240729319", "result": 584, "unit": "nM"}]}, {"compound": "FC(F)(F)CNc1nccc(-c2cnn3ncccc23)n1", "note": "[GW683003X]", "values": [{"measurement": "potency estimated from few doses", "setting": "[1]; CATDS: 6.7048972560418404E-2", "result": 1220, "unit": "nM"}, {"measurement": "potency estimated from few doses", "setting": "[5]", "result": 572, "unit": "nM"}, {"measurement": "potency estimated from few doses", "setting": "[6]", "result": 596, "unit": "nM"}, {"measurement": "potency estimated from few doses", "setting": "[7]", "result": 1010, "unit": "nM"}, {"measurement": "potency estimated from few doses", "setting": "[8]", "result": 117, "unit": "nM"}, {"measurement": "potency estimated from few doses", "setting": "[9]", "result": 176, "unit": "nM"}, {"measurement": "potency estimated from few doses", "setting": "[10]", "result": 792, "unit": "nM"}, {"measurement": "potency estimated from few doses", "setting": "[11]", "result": 1650, "unit": "nM"}, {"measurement": "potency estimated from few doses", "setting": "[12]", "result": 1740, "unit": "nM"}, {"measurement": "potency estimated from few doses", "setting": "[13]", "result": 1270, "unit": "nM"}, {"measurement": "potency estimated from few doses", "setting": "[14]", "result": 491, "unit": "nM"}, {"measurement": "potency estimated from few doses", "setting": "[15]", "result": 726, "unit": "nM"}]}, {"compound": "COc1cccc(C2=C(Nc3cccc(C(=O)O)c3)C(=O)NC2=O)c1", "note": "[SB-390770]", "values": [{"measurement": "potency estimated from few doses", "setting": "[16]", "result": 2180, "unit": "nM"}, {"measurement": "potency estimated from few doses", "setting": "[17]", "result": 842, "unit": "nM"}, {"measurement": "potency estimated from few doses", "setting": "[18]", "result": 1360, "unit": "nM"}, {"measurement": "potency estimated from few doses", "setting": "[19]", "result": 830, "unit": "nM"}, {"measurement": "potency estimated from few doses", "setting": "[20]", "result": 859, "unit": "nM"}, {"measurement": "potency estimated from few doses", "setting": "[21]", "result": 2350, "unit": "nM"}, {"measurement": "potency estimated from few doses", "setting": "[22]", "result": 1120, "unit": "nM"}, {"measurement": "potency estimated from few doses", "setting": "[23]", "result": 2210, "unit": "nM"}, {"measurement": "potency estimated from few doses", "setting": "[24]", "result": 226, "unit": "nM"}, {"measurement": "potency estimated from few doses", "setting": "[25]", "result": 130, "unit": "nM"}, {"measurement": "potency estimated from few doses", "setting": "[26]", "result": 1580, "unit": "nM"}, {"measurement": "potency estimated from few doses", "setting": "[27]", "result": 1720, "unit": "nM"}, {"measurement": "potency estimated from few doses", "setting": "[28]", "result": 907, "unit": "nM"}, {"measurement": "potency estimated from few doses", "setting": "[29]", "result": 986, "unit": "nM"}]}, {"compound": "O=C1NC(=O)C(c2ccc(Cl)cc2)=C1Nc1ccc(O)cc1", "note": "[SB-340867]", "values": [{"measurement": "potency estimated from few doses", "setting": "[30]", "result": 1970, "unit": "nM"}, {"measurement": "potency estimated from few doses", "setting": "[22]", "result": 1720, "unit": "nM"}]}, {"compound": "Cl.Cn1c(=O)c(Oc2ccccc2)cc2cnc(NC3CCOCC3)nc21", "note": "[RO3304757-001]", "values": [{"measurement": "potency estimated from few doses", "setting": "[31]", "result": 1310, "unit": "nM"}, {"measurement": "potency estimated from few doses", "setting": "[32]", "result": 1500, "unit": "nM"}, {"measurement": "potency estimated from few doses", "setting": "[33]", "result": 984, "unit": "nM"}, {"measurement": "potency estimated from few doses", "setting": "[3]; CATDS: 0.27428845343206798", "result": 68.9, "unit": "nM"}, {"measurement": "potency estimated from few doses", "setting": "[34]", "result": 349, "unit": "nM"}, {"measurement": "potency estimated from few doses", "setting": "[4]; compound concentrations:100 nM and 1000 nM (sheet 'Samples')", "result": 64.7, "unit": "nM"}, {"measurement": "potency estimated from few doses", "setting": "[35]", "result": 148, "unit": "nM"}, {"measurement": "potency estimated from few doses", "setting": "[36]", "result": 896, "unit": "nM"}, {"measurement": "potency estimated from few doses", "setting": "[37]", "result": 1770, "unit": "nM"}, {"measurement": "potency estimated from few doses", "setting": "[38]", "result": 1160, "unit": "nM"}]}]}
